Rows were chosen to be rich in hits. Some 2.2% of all compounds tested hit in one or more screens of this group.
DENV2 CPE rescue: inhibitors of DENV2 cytopathic effect; DENV2-infected cells, cytopathic effect rescue, plate reader; CPE inhibition, % at 9.99 µM; 350,000 compounds, 1.7% hits; AID 651640; in the data active = CPE inhibition above about 20%, passing the limit was not always enough; tested in BHK-21 cells;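 note: 0% = median of neutral control wells and 100% = median of positive control wells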
PvdQ inh: P. aeruginosa PvdQ acylase inhibition; purified PvdQ acylase, fluorescence plate reader; 340,000 compounds, 0.063% hits; inhibition, % at 10 µM; AID 488965; in the data active = inhibition above about 30%, passing the limit was not always enough;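 note: 0% = vehicle neutral wells and 100% = reference inhibitor wells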
miR-122 sensor: blocks miR-122 activity in Huh7 sensor cells; Huh7 miR-122 Renilla luciferase sensor, 48 h; neutral wells = 0, positive control = 100; activation (reporter increase), % at 12.5 µM; 340,000 compounds, 0.3% hits; AID 602342;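 active = mean replicate activation score at least 90 and every replicate individually at or above 90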;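 note: higher luciferase means less miR-122 activity so hits act as miR-122 inhibitors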
C2C12 statin: suppressors of simvastatin-induced myotoxicity in C2C12 myotubes; ATP luminescence, 48 h; scaled: DMSO 0, geranylgeraniol control 100; rescue of ATP level, % at 7.49 µM; 330,000 compounds, 0.78% hits; AID 602340;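 active = mean ATP rescue above about 67%, or every replicate alone reaching that limit, limit read from the data, passing the limit was not always enough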;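 note: myotubes were challenged with 10 µM simvastatin during compound exposure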
PGC1a acetyl inh: lowers PGC1a acetylation signal in U2OS cells; AlphaScreen anti-acetyl-lysine; with virally co-expressed GCN5 acetyltransferase; inhibition, % at 15.6 µM; 350,000 compounds, 0.17% hits;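 active = every replicate shows inhibition of at least 40%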;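 note: 0% = neutral control wells and 100% = positive control wells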
* marks the source's active call; other numbers are inactive results; [ ] = another dose, or the depositor's remark.

Results for O=C(NN1C(=O)NC2(CCCCC2)C1=O)c1cc(F)cc(F)c1 ?
DENV2 CPE rescue: 32.1*; PvdQ inh: -13.3; miR-122 sensor: 5.1; C2C12 statin: 0.8; PGC1a acetyl inh: -6.5

Results for COc1ccc(C)cc1S(=O)(=O)Nc1cc(Cl)ccc1Cl ?
PvdQ inh: -7.5; miR-122 sensor: 214.7*; C2C12 statin: 35.0; PGC1a acetyl inh: -6.8

How did COc1ccc(-c2cc(C)no2)cc1S(=O)(=O)NCC(C)c1ccccc1 (centres undefined) do in these assays?
DENV2 CPE rescue: 3.0; PvdQ inh: -5.1; miR-122 sensor: 148.2*; C2C12 statin: -2.3; PGC1a acetyl inh: -2.6

What do the screens show for `O=C(C=Cc1ccc2c(c1)OCO2)c1ccccc1`?
DENV2 CPE rescue: -0.8; PvdQ inh: 11.2; miR-122 sensor: 1.6; C2C12 statin: 3.2; PGC1a acetyl inh: 13.8

How did Cc1cccc(S(=O)(=O)N2[C@@H]3CNC[C@H]2C3c2ccc(-c3cncnc3)cc2)c1 (some centres undefined) do in these assays?
DENV2 CPE rescue: -1.0

Results for CO[C@H]1CN(C)C(=O)c2cc(NS(C)(=O)=O)ccc2OC[C@H](C)N(C(=O)C2CCOCC2)C[C@H]1C ?
DENV2 CPE rescue: 2.0; C2C12 statin: -8.4; PGC1a acetyl inh: 3.2

Results for Cc1noc(C)c1NC(=O)N(C)C[C@@H]1Oc2ccc(NC(=O)CCCN(C)C)cc2C(=O)N([C@H](C)CO)C[C@H]1C ?
DENV2 CPE rescue: -5.0; PGC1a acetyl inh: -3.9

How did N#C[C@@H]1[C@@H](c2ccc(-c3ccc(F)cc3)cc2)[C@H](CO)N1C(=O)Cc1ccccc1 do in these assays?
DENV2 CPE rescue: 7.5; C2C12 statin: 75.2*; PGC1a acetyl inh: 2.1

Results for CC(C)[C@H](NC(=O)OC(C)(C)C)C(=O)NCC1CCC(C(=O)N[C@@H](Cc2ccccc2)C(=O)O)CC1 (some centres undefined) ?
DENV2 CPE rescue: 40.0*; PvdQ inh: -6.9; C2C12 statin: -5.0; PGC1a acetyl inh: 10.2

How did C[C@@H]1CN([C@H](C)CO)C(=O)c2cccc(NC(=O)Nc3ccc(C(F)(F)F)cc3)c2O[C@H]1CN(C)C(=O)Nc1ccccc1 do in these assays?
DENV2 CPE rescue: -4.2; miR-122 sensor: 1.3[16.7 µM]; C2C12 statin: 13.8; PGC1a acetyl inh: 4.0

How did CO[C@H](CN(C)Cc1cc(F)ccc1F)[C@@H](C)CN([C@@H](C)CO)S(=O)(=O)c1ccc(F)cc1 do in these assays?
DENV2 CPE rescue: 102.7*; C2C12 statin: -6.5; PGC1a acetyl inh: -24.9

Results for Cc1cccc(-c2ccc([C@H]3[C@H]4CN(C(=O)c5ccncc5)CCCCN4[C@H]3CO)cc2)c1 ?
DENV2 CPE rescue: 21.9*; miR-122 sensor: -4.9[16.7 µM]; C2C12 statin: 5.1; PGC1a acetyl inh: 0.7

What do the screens show for `Cc1ccccc1CSc1ccc(-c2ccc3c(c2)OCO3)nn1`?
DENV2 CPE rescue: 51.6*; PvdQ inh: -10.2; miR-122 sensor: -2.8; PGC1a acetyl inh: -2.2

How did CCc1c(C)c2ccc(OCC(=O)N(C)C)c(C)c2oc1=O do in these assays?
PvdQ inh: -17.4; miR-122 sensor: -2.4; C2C12 statin: 0.5; PGC1a acetyl inh: 1.6

What do the screens show for `C[C@@H]1CN([C@@H](C)CO)C(=O)c2cccc(NC(=O)Nc3ccc(C(F)(F)F)cc3)c2O[C@H]1CN(C)C(=O)Nc1ccc(F)cc1`?
DENV2 CPE rescue: -10.2; miR-122 sensor: -0.4[16.7 µM]; C2C12 statin: -50.0; PGC1a acetyl inh: -29.7

Results for CCCNC(=O)C[C@@H]1CC[C@@H]2[C@H](COc3ccc(NC(=O)CCC)cc3C(=O)N2C)O1 ?
DENV2 CPE rescue: -11.3; miR-122 sensor: 44.3[16.7 µM]; C2C12 statin: -33.9; PGC1a acetyl inh: 8.1

Results for N#CC1=C(N)OC2=C(C(=O)CCC2)[C@]12C(=O)N(CC(N)=O)c1ccccc12 ?
PvdQ inh: -16.8; miR-122 sensor: 0.2; C2C12 statin: 109.4*; PGC1a acetyl inh: 2.2

Results for CCOC(=O)c1c(-c2ccc(C)o2)csc1NC(=O)CN1CCOCC1 ?
PvdQ inh: -6.1; miR-122 sensor: -4.8; C2C12 statin: -5.5; PGC1a acetyl inh: 0.1

Results for COCC(=O)Nc1ccc2c(c1)C(=O)N(C)C[C@@H](OC)[C@H](C)CN(C(C)=O)[C@H](C)CO2 ?
DENV2 CPE rescue: 101.5*; miR-122 sensor: -22.0[16.7 µM]; C2C12 statin: 9.5; PGC1a acetyl inh: 0.9

Results for COc1ccc2c3c([nH]c2c1)[C@@H](CO)N(S(=O)(=O)c1ccc(C)cc1)CC31CN(C(=O)Cc2cccnc2)C1 ?
DENV2 CPE rescue: -4.7; PGC1a acetyl inh: -5.6

Results for CCc1ccc(-c2cc(C)no2)cc1S(=O)(=O)Nc1ccc(C)cn1 ?
DENV2 CPE rescue: -8.3; PvdQ inh: -5.9; miR-122 sensor: inconclusive; C2C12 statin: -25.4; PGC1a acetyl inh: -2.3

Results for O=C(CCS(=O)(=O)c1ccc(Br)cc1)NCCC1=CCCCC1 ?
DENV2 CPE rescue: -6.8; PvdQ inh: -15.7; miR-122 sensor: 1.1; C2C12 statin: 16.7; PGC1a acetyl inh: -0.7

What do the screens show for `COCC#Cc1ccc([C@@H]2[C@H](CO)N3C(=O)CN(C(=O)c4cccnc4)C[C@@H]23)cc1`?
DENV2 CPE rescue: inconclusive; PGC1a acetyl inh: -5.0

What do the screens show for `CC(=O)N/C(=C\c1ccccc1)C(=O)OCC(=O)NC1CCCC1`?
DENV2 CPE rescue: 21.3*; PvdQ inh: -8.5; miR-122 sensor: -0.3; PGC1a acetyl inh: 4.4

Results for C[C@@H]1CN([C@H](C)CO)C(=O)c2cccc(NS(=O)(=O)c3cccs3)c2O[C@H]1CN(C)S(=O)(=O)c1ccc(F)cc1 ?
DENV2 CPE rescue: -6.4; miR-122 sensor: 0.2[16.7 µM]; C2C12 statin: -25.3; PGC1a acetyl inh: 1.5

Results for C[C@H]1CCCCO[C@@H](CN(C)Cc2ccccc2)[C@@H](C)CN([C@@H](C)CO)C(=O)c2cc(NC(=O)C3CCCCC3)ccc2O1 ?
DENV2 CPE rescue: -4.8; miR-122 sensor: -8.3[16.7 µM]; PGC1a acetyl inh: -2.1

What do the screens show for `C[C@H]1CCCCO[C@H](CN(C)C(=O)CCC(F)(F)F)[C@@H](C)CN([C@@H](C)CO)C(=O)c2cc(NS(=O)(=O)c3ccc(F)cc3)ccc2O1`?
DENV2 CPE rescue: 10.6; miR-122 sensor: -0.2[16.7 µM]; PGC1a acetyl inh: -10.6

Results for CO[C@H]1CN(C)C(=O)c2ccc(NC(=O)Nc3cc(F)ccc3F)cc2OC[C@@H](C)N(C)C[C@H]1C ?
DENV2 CPE rescue: 3.3; C2C12 statin: 0.3; PGC1a acetyl inh: 5.6

What do the screens show for `C[C@@H]1CCCCO[C@H](CN(C)S(C)(=O)=O)[C@@H](C)CN([C@@H](C)CO)C(=O)c2cc(NC(=O)Nc3ccccc3)ccc2O1`?
miR-122 sensor: -4.0[16.7 µM]; PGC1a acetyl inh: 0.4

What do the screens show for `COc1ccc(C(=O)OCc2c(-c3cccc(OC)c3)ncc3ccccc23)cc1`?
DENV2 CPE rescue: 21.9*; PvdQ inh: 0.2; miR-122 sensor: 1.3; C2C12 statin: 3.5; PGC1a acetyl inh: -2.9

Assay outcomes (PubChem)
